# Laboratory results: PubChem BioAssay (EPA / NIEHS)
# Values joined by “and” are separate entries in the source; they are usually repeats but may differ in a detail not shown here. Identical values can stand only once. More than one record can exist for a structure, and the calls need not agree. Active and inactive are the calls of the source. The calls were made as follows: active = hit-call score of the fitted dose curve at least 0.9, where 1 is the maximum; inactive = score below 0.9.
# Columns and labels:
# [1] = read-out: Tissue plasminogen activator (tPA), PLAT (gene 5327); experiment: BSK_BE3C_tPA: BioMAP Diversity Plus: BE3C Assay for Tissue plasminogen activator (tPA) Biomarker Activity (AID 2283041); details: primary human bronchial epithelial cells; actives raise or lower the signal;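 as to outcome: tPA level quantified by ELISA one day after compound addition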
# Method in brief: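 Bidirectional curve fitting relative to DMSO defined activity, with tPA detected by ELISA in chemically treated human bronchial epithelial primary cells at 24 hours.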
# [2] = read-out: Interleukin-8 (IL8), CXCL8 (gene 3576); experiment: BSK_CASM3C_IL8: BioMAP Diversity Plus: CASM3C Assay for Interleukin-8 (IL8) Biomarker Activity (AID 2283042); details: primary human coronary artery smooth muscle cells; actives raise or lower the signal;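 also: IL-8 protein level quantified by ELISA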
# [3] = read-out: Human Leukocyte Antigen - DR isotype (HLADR), HLA-DRA (gene 3122); experiment: BSK_CASM3C_HLADR: BioMAP Diversity Plus: CASM3C Assay for Human Leukocyte Antigen - DR isotype (HLADR) Biomarker Activity (AID 2283043); details: primary human coronary artery smooth muscle cells; actives raise or lower the signal;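 also: cell-surface HLA-DR protein level quantified by ELISA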
# [4] = read-out: Macrophage colony-stimulating factor (MCSF), CSF1 (gene 1435); experiment: BSK_CASM3C_MCSF: BioMAP Diversity Plus: CASM3C Assay for Macrophage colony-stimulating factor (MCSF) Biomarker Activity (AID 2283044); details: primary human coronary artery smooth muscle cells; actives raise or lower the signal;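 also: M-CSF protein amount quantified by ELISA after 24 h exposure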
# [5] = read-out: Low-density lipoprotein receptor (LDLR), LDLR (gene 3949); experiment: BSK_CASM3C_LDLR: BioMAP Diversity Plus: CASM3C Assay for Low-density lipoprotein receptor (LDLR) Biomarker Activity (AID 2283045); details: primary human coronary artery smooth muscle cells; actives raise or lower the signal;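 also: LDLR protein level on the cell surface quantified by ELISA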
# [6] = read-out: Monocyte Chemoattractant Protein-1 (MCP1), CCL2 (gene 6347); experiment: BSK_CASM3C_MCP1: BioMAP Diversity Plus: CASM3C Assay for Monocyte Chemoattractant Protein-1 (MCP1) Biomarker Activity (AID 2283046); details: primary human coronary artery smooth muscle cells; actives raise or lower the signal;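 also: MCP-1 level quantified by ELISA 24 h after dosing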
# [7] = BSK_CASM3C_Proliferation: Cell Proliferation Assessment in the BioMAP Diversity Plus: CASM3C Assay (AID 2283047); details: primary human coronary artery smooth muscle cells;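 also: sulforhodamine B total protein stain as relative cell number at 560 nm; sub-confluent cells exposed 48 h before staining; fitted both ways against DMSO so gain or loss of cell number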
# [8] = read-out: Monokine induced gamma interferon (MIG), CXCL9 (gene 4283); experiment: BSK_CASM3C_MIG: BioMAP Diversity Plus: CASM3C Assay for Monokine induced gamma interferon (MIG) Biomarker Activity (AID 2283048); details: primary human coronary artery smooth muscle cells; actives raise or lower the signal;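 also: MIG protein level measured by ELISA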
# [9] = read-out: serum amyloid A (SAA), SAA1 (gene 6288); experiment: BSK_CASM3C_SAA: BioMAP Diversity Plus: CASM3C Assay for serum amyloid A (SAA) Biomarker Activity (AID 2283049); details: primary human coronary artery smooth muscle cells; actives raise or lower the signal;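 also: SAA protein level quantified by ELISA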
# [10] = BSK_CASM3C_SRB: Viability Assessment in the BioMAP Diversity Plus: CASM3C Assay (AID 2283050); details: primary human coronary artery smooth muscle cells;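 also: total protein by SRB staining as cytotoxicity measure in parallel cultures; cells exposed to compound for 24 h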
SMILES,outcome [1],AC50 [2],AC50 [3],AC50 [4],AC50 [5],AC50 [6],AC50 [7],AC50 [8],AC50 [9],AC50 [10],outcome [2],outcome [3],outcome [4],outcome [5],outcome [6],outcome [7],outcome [8],outcome [9],outcome [10],AC50 [1]
CC1CCC(C(C)CS)CC1S (stereo unspecified),inactive,20 µM (active),35.8 µM (active),22.3 µM (active),20 µM (active),30.9 µM (active),29.6 µM (active),36.5 µM (active),20 µM (active),29.7 µM (active),,,,,,,,,,
Cc1ccc(Nc2ccc(O)c3c2C(=O)c2ccccc2C3=O)cc1,inactive,,,,,,,,,,inactive,inactive,inactive,inactive,inactive,inactive,inactive,inactive,inactive,
Cc1cc(C2(c3cc(C)c(O)cc3C)OS(=O)(=O)c3ccccc32)c(C)cc1O,inactive,,,,,,,,,,inactive,inactive,inactive,inactive,inactive,inactive,inactive,inactive,inactive,
O=C(O)c1cn(-c2ccc(F)cc2)c2cc(N3CCNCC3)c(F)cc2c1=O,inactive,,,,,,,,,,inactive,inactive,inactive,inactive,inactive,inactive,inactive,inactive,inactive,
CC(=O)[C@H]1CC[C@H]2[C@@H]3CC=C4C[C@@H](O)CC[C@]4(C)[C@H]3CC[C@]12C,inactive,,,,1.86 µM (active),10.9 µM (active),6.96 µM (active),,,,inactive,inactive,inactive,inactive,inactive,inactive,inactive,inactive,inactive,
Nc1cc([N+](=O)[O-])ccc1O,inactive,,11.8 µM (active),,,,,,,,inactive,inactive,inactive,inactive,inactive,inactive,inactive,inactive,inactive,
C#C[C@]1(O)CC[C@H]2[C@@H]3CCC4=Cc5oncc5C[C@]4(C)[C@H]3CC[C@@]21C,inactive,,,,33.9 µM (active),0.92 µM (active),3.97 µM (active),,,20 µM (active),inactive,inactive,inactive,,,,inactive,inactive,,
CC(C)Oc1ccccc1O,inactive,,,,,,,,,,inactive,inactive,inactive,inactive,inactive,inactive,inactive,inactive,inactive,
COC(=O)c1ccc(C)cc1,inactive,,,,,,,,,,inactive,inactive,inactive,inactive,inactive,inactive,inactive,inactive,inactive,
CC(=O)OCCC(C)CC(C)(C)C (stereo unspecified),inactive,,5 µM (active),,,,,,,,inactive,inactive,inactive,inactive,inactive,inactive,inactive,inactive,inactive,
O=C(O)C[C@H](O)C[C@H](O)/C=C/c1c(C2CC2)nc2ccccc2c1-c1ccc(F)cc1,,,,0.0636 µM (active),,0.0117 µM (active),0.129 µM (active),,,,inactive,inactive,,inactive,,,inactive,inactive,inactive,0.0843 µM (active)
CC1COc2ccccc2N1C(=O)C(Cl)Cl (stereo unspecified),,,2.96 µM (active),0.0828 µM (active),,,8.84 µM (active),,,5.64 µM (active),inactive,,,inactive,inactive,,inactive,inactive,,3.04 µM (active)
CCCCC(CC)COC(=O)/C=C\C(=O)OCC(CC)CCCC (stereo unspecified),inactive,,,,,,,,,,inactive,inactive,inactive,inactive,inactive,inactive,inactive,inactive,inactive,
Nc1cc([N+](=O)[O-])ccc1Cl,inactive,,,,,,,,,,inactive,inactive,inactive,inactive,inactive,inactive,inactive,inactive,inactive,
Cc1ccc2n[nH]nc2c1,inactive,,,,,,,,,,inactive,inactive,inactive,inactive,inactive,inactive,inactive,inactive,inactive,
OC1OC[C@@H](O)[C@H](O)[C@H]1O (stereo partly specified),inactive,,,,,,,,,,inactive,inactive,inactive,inactive,inactive,inactive,inactive,inactive,inactive,
C=C(C)C(=O)O[C@H]1C[C@@H]2CC[C@@]1(C)C2(C)C,,22.3 µM (active),8.32 µM (active),7.53 µM (active),,12.4 µM (active),23.5 µM (active),27.1 µM (active),,13.2 µM (active),,,,inactive,,,,inactive,,20 µM (active)
CC(C)c1ccc(C(C)C)cc1,,,25.9 µM (active),32.4 µM (active),,32.4 µM (active),31.4 µM (active),31.3 µM (active),,30.6 µM (active),inactive,,,inactive,,,,inactive,,23.3 µM (active)
CCc1c(C)cc(N)c(CC)c1N,inactive,,,,,,,,,,inactive,inactive,inactive,inactive,inactive,inactive,inactive,inactive,inactive,
CCC(=O)OCc1ccccc1,inactive,,,,,,,,,,inactive,inactive,inactive,inactive,inactive,inactive,inactive,inactive,inactive,
O=C(O)c1ccc([N+](=O)[O-])cc1,inactive,,,,,,,,,,inactive,inactive,inactive,inactive,inactive,inactive,inactive,inactive,inactive,
O=C=NC1CCC(CC2CCC(N=C=O)CC2)CC1 (stereo unspecified),inactive,,,,0.0156 µM (active),,0.0151 µM (active),,,,inactive,inactive,inactive,,inactive,,inactive,inactive,inactive,
CCCCCCCCCC=O,inactive,,,,,,,,,,inactive,inactive,inactive,inactive,inactive,inactive,inactive,inactive,inactive,
C[C@H]1C[C@@H]2[C@H]([C@@H](O)C[C@@]3(C)[C@H]2CC[C@]3(O)C(=O)CO)[C@@]2(C)C=CC(=O)C=C12,inactive,471 nM (active) and 1.18 µM (active),,0.15 µM (active),,4.62 µM (active),,,0.15 µM (active),,,inactive,,inactive,inactive,inactive,inactive,,inactive,
COc1cc(C=O)ccc1OC(=O)C(C)C,inactive,,,2.86 µM (active),0.15 µM (active),,,,,,inactive,inactive,inactive,inactive,inactive,inactive,inactive,inactive,inactive,
CC(C)(COC(=O)c1ccccc1)COC(=O)c1ccccc1,inactive,,,,,,,,,,inactive,inactive,inactive,inactive,inactive,inactive,inactive,inactive,inactive,

SMILES,outcome [1],AC50 [2],AC50 [3],AC50 [4],AC50 [5],AC50 [6],AC50 [7],AC50 [8],AC50 [9],AC50 [10],outcome [2],outcome [3],outcome [4],outcome [5],outcome [6],outcome [7],outcome [8],outcome [9],outcome [10],AC50 [1]
c1ccc2c(c1)c1cccc3ccc4cccc2c4c31,inactive,,,,,,,,,,inactive,inactive,inactive,,inactive,inactive,inactive,inactive,inactive,
CCCCCCCCCCCCCCCCCC(=O)OCC(CC)CCCC (stereo unspecified),inactive,,,,,,,,,,inactive,inactive,inactive,inactive,inactive,inactive,inactive,inactive,inactive,
O=C1CCCCCCCCCCCCCCO1,,36.8 µM (active),28.4 µM (active),29 µM (active),30 µM (active),31 µM (active),20 µM (active),32.6 µM (active),29.8 µM (active),30.9 µM (active),,,,,,,,,,12.7 µM (active)
O=P(c1ccccc1)(c1ccccc1)c1ccccc1,inactive,,,,,,,,,,inactive,inactive,inactive,inactive,inactive,inactive,inactive,inactive,inactive,
Cc1ccc(O)c(C(C)(C)C)c1,inactive,,26.8 µM (active),,,33.4 µM (active),29.1 µM (active),33.2 µM (active),,24.6 µM (active),inactive,,inactive,inactive,,,,inactive,,
OC[C@H]1O[C@H](O[C@]2(CCl)O[C@H](CCl)[C@@H](O)[C@@H]2O)[C@H](O)[C@@H](O)[C@H]1Cl,inactive,,,,,,,,,,inactive,inactive,inactive,inactive,inactive,inactive,inactive,inactive,inactive,
CCCCC/C=C/C=C/C=O,inactive,,23.7 µM (active),20 µM (active),,36.1 µM (active),30.3 µM (active),,,32.3 µM (active),inactive,,,inactive,,,inactive,inactive,,
CC(=O)/C=C/C1=C(C)CCCC1(C)C,inactive,,,,,,,,,,inactive,inactive,inactive,inactive,inactive,inactive,inactive,inactive,inactive,
CCCCCCCCC=O,inactive,,,,,,,,,,inactive,inactive,inactive,inactive,inactive,inactive,inactive,inactive,inactive,
CNC[C@H](O)c1cccc(O)c1,inactive,,,,,,,,,,inactive,inactive,inactive,inactive,inactive,inactive,inactive,inactive,inactive,
CN(CCOc1ccc(CC2SC(=O)NC2=O)cc1)c1ccccn1 (stereo unspecified),inactive,,,,4.98 µM (active),,,,,,inactive,inactive,inactive,,inactive,inactive,inactive,inactive,inactive,
CC(=O)O[C@]1(C(C)=O)CC[C@H]2[C@@H]3C[C@H](C)C4=CC(=O)CC[C@]4(C)[C@H]3CC[C@@]21C,inactive,0.0082 µM (active),,,14.7 µM (active),0.604 µM (active),,,0.0082 µM (active),,,inactive,inactive,,,inactive,inactive,,inactive,
C=C[Si](OCC)(OCC)OCC,inactive,,,,,,,,,,inactive,inactive,inactive,inactive,inactive,inactive,inactive,inactive,inactive,
O=C(O)c1cn(C2CC2)c2cc(N3CCNCC3)c(F)cc2c1=O,inactive,,,,,,,,,,inactive,inactive,,inactive,inactive,inactive,inactive,inactive,inactive,
O=[N+]([O-])c1cc(C(F)(F)F)ccc1Cl,inactive,,,,,,,,,,inactive,inactive,inactive,inactive,inactive,inactive,inactive,inactive,inactive,
O=C1OC2(c3cc(Br)c(O)c(Br)c3Oc3c2cc(Br)c(O)c3Br)c2c(Cl)c(Cl)c(Cl)c(Cl)c21,,,,,,0.0114 µM (active),,,,,inactive,inactive,inactive,inactive,,inactive,inactive,inactive,inactive,0.744 µM (active)
NCCNCCN,inactive,,,,,,,,,,inactive,inactive,inactive,inactive,inactive,inactive,inactive,inactive,inactive,
CC(=O)Nc1ccccc1O,inactive,,,,,,,,,,inactive,inactive,inactive,inactive,inactive,inactive,inactive,inactive,inactive,
BrC1CCC(Br)C(Br)CCC(Br)C(Br)CCC1Br (stereo unspecified),inactive,,,,,,0.11 µM (active),,,,inactive,inactive,inactive,inactive,inactive,,inactive,inactive,inactive,
CC[Si](OC(C)=O)(OC(C)=O)OC(C)=O,inactive,,,,,,,,,,inactive,inactive,inactive,inactive,inactive,inactive,inactive,inactive,inactive,
CCCCC(CC)COCCC#N (stereo unspecified),inactive,,,,0.151 µM (active),,,,,,inactive,inactive,inactive,,inactive,inactive,inactive,inactive,inactive,
CCn1c2ccccc2c2cc(N)ccc21,,,,0.426 µM (active),,,,,,,inactive,inactive,,inactive,inactive,inactive,inactive,inactive,inactive,3.97 µM (active)
c1ccc2sc(SN(C3CCCCC3)C3CCCCC3)nc2c1,inactive,,,,,,0.117 µM (active),,,,inactive,inactive,inactive,inactive,inactive,,inactive,inactive,inactive,
C=CCOC(=O)CCC1CCCCC1,inactive,,,,,,,,,,inactive,inactive,inactive,inactive,inactive,inactive,inactive,inactive,inactive,
N#Cc1ccc(CC(=NNC(=O)Nc2ccc(OC(F)(F)F)cc2)c2cccc(C(F)(F)F)c2)cc1,inactive,,,,,,,,,,inactive,inactive,inactive,inactive,inactive,inactive,inactive,inactive,inactive,
